Out of some 220,000 compounds screened, about 2,000 (0.91%) were called active. Not shown: some 2% with an inconclusive outcome. A selection follows. Measured potencies and affinities stand elsewhere. Unmarked numbers belong to inactive results. Rule as the data show it: inconclusive = inhibition above about 80% without an active follow-up result; inactive = below that; test concentration not stated here.
Experiment: M. tuberculosis H37Rv growth inhibitors, H37Rv strain (AID 1626);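 also: bacteria incubated seven days before Alamar blue readout; 0% = bacteria only wells and 100% = bacteria with antibiotic wells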
Settings: stronger effect = higher value, concentration not given here

Row | SMILES | inhibition
1 | O=C(CCC1CCCCC1)NNC(=O)c1cnccn1 | 22.5%
2 | CCCS(=O)(=O)c1csc(C(=O)OC)c1N | -5.25%
3 | CS(=O)(=O)c1ccc(C(=O)OCC(=O)NC2CCS(=O)(=O)C2)cc1[N+](=O)[O-] (stereo not given) | 2.59%
4 | CC(C)c1ccc(/C=N/NC(=O)c2nnn(-c3nonc3N)c2CSC2=NCCS2)cc1 | -0.79%
5 | COc1cc(C(=O)N2CCN(S(=O)(=O)c3ccc(F)cc3)CC2)cc(OC)c1OC | -4.16%
6 | CCOC(=O)N1C2=NC(C(=O)OC)=C(C(=O)OC)[C@@H]3N(C)c4ccc(OC)cc4[C@]23C[C@H]1C(=O)OC | 5.46%
7 | CN1CCc2ccccc2CC1=O | 1.98%
8 | N#CC1=C2SCC(O)(c3ccccc3)N2C(=O)CC1c1cccs1 (stereo not given) | 3.45%
9 | N#CC1=C2SCC(O)(c3ccccc3)N2C(=O)CC1c1ccccc1 (stereo not given) | -11.4%
10 | COC(=O)CSc1nnc(CNC(=O)c2ccccc2F)n1-c1ccccc1 | -1.52%
11 | Cc1cccc(N2CCN(C(=O)c3ccncc3)CC2C)c1 (stereo not given) | -7.46%
12 | Cc1cccc(N2CCN(C(=O)c3cc(C)oc3C)CC2C)c1 (stereo not given) | 4.99%
13 | Cc1cc(C)cc(NC(=S)/C(=C(\[O-])c2ccc(Cl)cc2Cl)[n+]2ccccc2)c1 | 6.94%
14 | Cc1ccc(S(=O)(=O)N2CCCN(S(=O)(=O)c3ccc4c(c3)OCCO4)CC2)cc1 | 8.01%
15 | O=C1c2ccccc2S(=O)(=O)c2cc(C(=O)N(c3ccccn3)c3ccccn3)ccc21 | -6.02%
16 | Clc1ccccc1-c1nnc2sc(C3COc4ccccc4O3)nn12 (stereo not given) | 3.12%
17 | Fc1ccc(-c2nnc3sc(C4COc5ccccc5O4)nn23)cc1 (stereo not given) | 20.6%
18 | O=C(NNc1c(Cl)cccc1Cl)C1CCC1 | -0.74%
19 | Cc1cc(N2CCN(C)CC2)nc2ccc(NC(=S)NCCCN3CCN(C)CC3)cc12 | 1.11%
20 | CCCCCOc1ccc(/C=c2\sc3nc(=O)c(-c4ccccc4)nn3c2=O)cc1OC | -2.22%
21 | Cc1ccccc1NC(=O)/C=C/c1cccc(C(F)(F)F)c1 | 3.62%
22 | O=C(C[n+]1cc(-c2ccc(F)cc2)n2c1CCC2)Nc1nc(-c2ccccc2)cs1 | 78.7%
23 | Cc1ccc(-c2c[n+](CC(=O)Nc3ccc(C)cc3C)c3n2CCC3)cc1 | 2.12%
24 | Cc1ccc(-c2c[n+](CC(=O)Nc3ccccc3C)c3n2CCC3)cc1 | 5.29%

Row | SMILES | inhibition
25 | CCc1ccc(NC(=O)C[n+]2cc(-c3ccc(C)cc3)n3c2CCC3)cc1 | 0.48%
26 | Cn1c(NC(=O)C[n+]2cc(-c3ccc(F)cc3)n3c2CCC3)cc(=O)n(C)c1=O | -5.35%
27 | Cc1ccc(NC(=O)C[n+]2cc(-c3ccccc3)n3c2CCC3)cc1 | -1.61%
28 | CCCCC(=O)OCC(=O)Nc1ccc(C)c(F)c1 | 9.33%
29 | Cc1ccc(NC(=S)N(Cc2cccs2)Cc2cc3cc(C)cc(C)c3[nH]c2=O)cc1 | -1.91%
30 | Fc1ccccc1CN1CCCN(C(=S)Nc2cccc(Cl)c2)C1 | -6.44%
31 | c1ccc(-c2nnc(N3CCOCC3)nc2-c2ccccc2)cc1 | 4.29%
32 | C=CCn1c(=NC(=O)c2cc(Cl)sc2Cl)sc2cc(S(N)(=O)=O)ccc21 | 52.4%
33 | COCCn1c(=NC(=O)c2cc(Cl)sc2Cl)sc2cc(S(N)(=O)=O)ccc21 | 17.1%
34 | COc1ccc(Nc2nnc(C)c(=O)[nH]2)c(OC)c1 | 0%
35 | CCn1cc(C(=O)O)c(=O)c2cc(F)c(N3CCN(C(=O)Nc4ccccc4)CC3)cc21 | 74.6%
36 | CCn1cc(C(=O)NCc2ccco2)c(=O)c2cc(F)c(N3CCN(C(=O)c4ccco4)CC3)cc21 | 71.1%
37 | CCn1cc(C(=O)O)c(=O)c2cc(F)c(N3CCN(S(=O)(=O)c4ccc(Br)cc4)CC3)cc21 | 13.5%
38 | CCn1cc(C(=O)O)c(=O)c2cc(F)c(N3CCN(C(=S)NC(=O)c4ccccc4Cl)CC3)cc21 | 29.7%
39 | CCCCCCC(=O)N1CCN(c2cc3c(cc2F)c(=O)c(C(=O)O)cn3CC)CC1 | 0.13%
40 | CCn1cc(C(=O)O)c(=O)c2cc(F)c(N3CCN(C(=S)NC(=O)c4ccccc4F)CC3)cc21 | 62.5%
41 | CCn1cc(C(=O)O)c(=O)c2cc(F)c(N3CCN(C(=S)NC(=O)c4ccccc4)CC3)cc21 | 30.7%
42 | CCn1cc(C(=O)NCc2ccncc2)c(=O)c2cc(F)c(N3CCN(C(=O)c4ccco4)CC3)cc21 | 10.2%
43 | CCN1C(=O)N[C@@H](c2ccccc2)[C@@H](C(=O)OC)[C@H]1C | -12.7%
44 | CC(=O)OCCNc1nc(-c2ccccc2)nc2ccccc12 | -5.25%
45 | CCCN(Cc1ccccc1)C(=S)Nc1cccc(C)c1C | 3.47%
46 | CCC(C)C(=O)Nc1cccc(SC)c1 (stereo not given) | 0.86%
47 | COc1cc2[nH]c(=S)nc(NC3CCCC3)c2cc1OC | 0.6%
48 | CCN(CC)NC(=O)Nc1ccccc1 | -12%

Row | SMILES | inhibition
49 | CCOc1ccc(NC(=O)CSc2nnc(Cc3cccn3C)n2-c2ccc(F)cc2)cc1 | -6.5%
50 | Nc1ncnc2c1ncn2[C@@H]1O[C@H](CO)[C@@H](O)[C@H]1O | -2.69%
51 | Nc1ncnc2c1ncn2[C@@H]1O[C@H](CO)[C@@H](O)[C@@H]1O | -0.73%
52 | Nc1nc(F)nc2c1ncn2[C@@H]1O[C@H](CO)[C@@H](O)[C@@H]1O | 72.3%
53 | Nc1ncnc2c1ncn2C1OC(CO)C(O)C1O (stereo not given) | -1.34%
54 | CC(=O)Oc1ccc(N2C(=O)C3C(C2=O)C(C(=O)c2ccc(Cl)cc2)N2CCCC32)cc1 (stereo not given) | -5.33%
55 | CCOC(=O)/C=C1\SCC(=O)N1CC(=O)NC12CC3CC(CC(C3)C1)C2 | 6.97%
56 | CN(C)/C=C1\C(=O)N(c2ccc(Cl)cc2)CS1(=O)=O | -3.16%
57 | O=C(NCc1ccc(Cl)cc1)C1CCC(CNc2c(N3CCCCC3)c(=O)c2=O)CC1 (stereo not given) | 5.8%
58 | O=C(C1CCC(CNc2c(N3CCCCC3)c(=O)c2=O)CC1)N1CCCC1 (stereo not given) | -3.71%
59 | CC1CCN(c2c(NCC3CCC(C(=O)NCCc4ccc(Cl)cc4)CC3)c(=O)c2=O)CC1 (stereo not given) | 11.6%
60 | CC1CCN(c2c(NCC3CCC(C(=O)N4CCCC(C)C4)CC3)c(=O)c2=O)CC1 (stereo not given) | -5.27%
61 | CCNC(=O)CC1C(=O)N(CC)C(=S)N1NC(=O)c1ccccc1 (stereo not given) | -3.85%
62 | CCCCOc1ccc(C(NC(=O)OCC)NC(=O)OCC)cc1 | 5.59%
63 | CC(C)OC(=O)CN1C(=O)C(C)(C)Oc2ccc(C(=O)NC3CC3)cc21 | -5.84%
64 | Cc1cc(C(=O)C(C)Cl)c(C)n1Cc1ccco1 (stereo not given) | 0.64%
65 | Cc1cc(C(=O)CSc2ncccn2)c(C)n1Cc1ccco1 | 6.3%
66 | Cc1cc(C(=O)COc2ccccc2C(N)=O)c(C)n1C | 0.29%
67 | Cc1cc(C(=O)CCl)c(C)n1CCc1ccccc1 | 66.4%
68 | COC(=O)c1ccc(-n2c(C)cc(C(=O)CCl)c2C)cc1 | 53.5%
69 | Cc1cc(C(=O)COc2ccccc2C(N)=O)c(C)n1CC1CCCO1 (stereo not given) | 1.33%
70 | COc1ccc(C(=O)c2ccc(OC)cc2OC)cc1 | 0.13%
71 | Cc1ccc(N=CC=C2OC(C)(C)C(C)(C)O2)c(C)c1 | -2.12%
72 | CC(=O)C1=C(O)C(=O)N(CCc2c[nH]c3ccccc23)C1c1cccc(O)c1 (stereo not given) | 1.15%

Row | SMILES | inhibition
73 | CC(C)=CC(=O)Nc1ccc2c(c1)OCO2 | -4.24%
74 | CS(=O)(=O)N(CC(=O)Nc1cccc([N+](=O)[O-])c1)c1ccccc1 | -4.25%
75 | Cn1c(=O)n(Cc2ccccc2)c2ccccc21 | -7.14%
76 | COc1cccc2sc(Nc3nnc(-c4cccs4)o3)nc12 | -3.65%
77 | Fc1cccc2sc(Nc3nc4c(F)cccc4s3)nc12 | 43%
78 | COc1ccc(-c2nnc(Nc3nc4c(OC)cccc4s3)o2)c(OC)c1 | 3.73%
79 | COc1ccccc1-c1nnc(Nc2nc3c(OC)cccc3s2)o1 | 8.74%
80 | COc1cccc2sc(Nc3nnc(-c4ccccc4Cl)o3)nc12 | 52.8%
81 | NNc1nc2c(F)cccc2s1 | 8.41%
82 | O=C(COC(=O)c1cccc2ccccc12)NCC1CCCO1 (stereo not given) | -2.85%
83 | CCn1cc(C2C3=C(CC(C)(C)CC3=O)N(c3ccccc3)C3=C2C(=O)CC(C)(C)C3)c(C)n1 | -3.23%
84 | CCC1=C(OC(=O)N(CC)CC)N2C(=O)OC(=NCCOC)[C@]2(Cc2ccccc2)[C@H]2C1=CC[C@H]1C(=O)NC(=O)[C@H]12 | 10.1%
85 | O=C(NC1CCCCC1)c1nn2c(C(F)(F)F)cc(-c3ccco3)nc2c1Br | 1.53%
86 | COCCn1c(SCC(=O)Nc2ccccc2OC)nc2c(oc3ccccc32)c1=O | 3.65%
87 | COc1ccc(SCCC(=O)NCc2ccncc2)cc1 | -7.49%
88 | Cc1cccc(N2CCN(C(=O)c3cccc(N4C(=O)C5CC=CC(C)C5C4=O)c3)CC2)c1C (stereo not given) | -7%
89 | COc1ccc(C2C(C(=O)Nc3ccc(F)cc3)=C(C)Nc3nc(CCCO)nn32)cc1 (stereo not given) | -9.75%
90 | CCc1ccc2c(c1)C(=O)c1ccccc1C2=O | 7.07%
91 | Nc1ccc2c(c1)CCC2=O | -8.13%
92 | Nc1ccc2c(c1)CC(=O)c1ccccc1S2 | 9.71%
93 | CC(C)(C)c1ccc2c(c1)C(=O)c1ccccc1C2=O | 7.48%
94 | Cc1ccc(-c2ccc3c(c2)S(=O)(=O)c2ccccc2C3=O)cc1 | -4.26%
95 | O=C1c2ccccc2-c2nnc(-c3ccccc3)cc21 | -2.39%

Source: PubChem BioAssay AID1626 (SRMLSC, 2009)
